CYP2C19 inh: blockers of cytochrome P450 2C19 activity – biochemical, luminescence, ADME assay, primary screen | P33261 | CYP2C19 Supersomes, luciferin-H EGE luminescence, 30 min | inhibition, % at 5 µM | actives 21% (n = 96,000);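 active = CYP2C19 inhibition above a set limit at 5 µM in the primary screen, cut at about 50% in these data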
Target sequence (P33261 whole entry, looked up): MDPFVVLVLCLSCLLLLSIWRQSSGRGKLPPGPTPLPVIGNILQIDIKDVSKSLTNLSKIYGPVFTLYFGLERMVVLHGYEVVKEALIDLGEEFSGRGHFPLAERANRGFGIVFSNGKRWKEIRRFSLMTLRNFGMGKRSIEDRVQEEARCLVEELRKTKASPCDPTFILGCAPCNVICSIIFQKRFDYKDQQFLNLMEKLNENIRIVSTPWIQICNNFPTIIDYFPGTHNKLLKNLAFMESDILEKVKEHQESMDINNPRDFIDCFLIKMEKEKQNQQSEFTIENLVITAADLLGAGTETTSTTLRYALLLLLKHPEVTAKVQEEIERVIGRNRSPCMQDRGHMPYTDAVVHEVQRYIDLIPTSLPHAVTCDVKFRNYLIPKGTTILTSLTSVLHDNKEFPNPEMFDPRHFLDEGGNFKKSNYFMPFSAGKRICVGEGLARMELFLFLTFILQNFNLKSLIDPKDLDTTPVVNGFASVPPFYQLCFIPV
CYP2C19 activ: human CYP2C19 activators, primary screen, biochemical, luminescence | Cytochrome P450 2C19 (Homo sapiens), P33261 | recombinant CYP2C19, luciferin-H EGE luminescence; stronger effect = higher value; 0 = fully inhibited enzyme, 1 = untreated enzyme | activation factor at 5 µM | 96,000 tested, under 10 active;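 active = activation factor of at least 2 at 5 µM in the primary screen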
CYP2C9 act: human CYP2C9 activators, primary screen, biochemical, luminescence | activation factor at 5 µM | AID 1024, 2008 | recombinant CYP2C9, luciferin-H conversion; stronger effect = higher value; factor 1 = untreated enzyme, 0 = blocked | Cytochrome P450 2C9 (Homo sapiens), P11712 | actives 1.4% (n = 96,000);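 active = activation factor of 2 or more for CYP2C9 at a 5 µM dose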
Cav32 inh: Cav3.2 calcium influx blockers – cell-based, Fluo-4 calcium fluorescence, FDSS, MLSMR library, primary screen | Voltage-dependent T-type calcium channel subunit alpha-1H (Homo sapiens), O95180 | B-score at 10 µM | Cav3.2-expressing cells; stronger effect = lower value | actives 4% (n = 100,000);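 active = single-dose well whose peak fluorescence ratio is a statistical outlier from its plate by either plate-standardised score or position-corrected B-score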
CYP2C9 inh: blockers of cytochrome P450 2C9 activity – biochemical, luminescence, ADME assay, primary screen. P11712. CYP2C9 Supersomes, luciferin-H conversion. inhibition, % at 5 µM. actives 20% (n = 96,000);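 active = blocking of liver enzyme CYP2C9 beyond about 50% at 5 µM, limit read from the data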
Of the large screens only hits and unclear results are named; the others gave an inactive call. Only some compounds are listed: those with a hit (about 27% of all), similar ones and a draw of the others.

COC(=O)c1[nH]c2ccc(C)cc2c1NC(=O)CN1CCCc2ccccc21	CYP2C9 inh 85
CCOC(=O)CN(C(=O)CSc1nnc2c(n1)[nH]c1ccc(OC)cc12)c1ccc(F)cc1	none
O=C(Nc1cccnc1)c1cc(-c2cccs2)on1	none
COc1ccc(OC(C)=O)c(C2c3cc(OC)c(OC)cc3CCN2C(C)=O)c1 (stereo unspecified)	none
O=C(Cn1nnc(-c2ccccc2Cl)n1)N/N=C/c1ccc2c(c1)OCO2	none
Cc1cnc(NC(=O)C(C)N2C(=O)C3CC=CCC3C2=O)s1 (stereo unspecified)	none
N#CC1=C(SCC(=O)Nc2nccs2)NC(=O)CC1c1ccccc1 (stereo unspecified)	CYP2C19 inh 58, CYP2C9 inh 87
Cc1cccc(NC(=S)N2N=CCC2c2ccccc2)c1 (stereo unspecified)	none
Cc1c(N2C(=O)c3ccc(Br)cc3C2=O)c(=O)n(-c2ccccc2)n1C	Cav32 inh -4.37
COc1ccc(-c2cc(-c3ccc(Br)cc3)nc3ncnn23)cc1OC	CYP2C9 inh 55
Cc1cc(C)c(-n2c(C)cc(/C=C3/NC(=O)NC3=O)c2C)c(C)c1	Cav32 inh -6.1
c1ccc(-c2nc3ccccc3o2)nc1	none (no result: Cav32 inh)
CC(=O)c1cccc(NC(=O)Nc2cnn(Cc3ccc(Cl)cc3Cl)c2)c1	none
CCCCOc1ccc(CNC(=O)NS(=O)(=O)c2ccc(OCC)cc2)cc1	Cav32 inh -7.4, CYP2C9 inh 86
O=C(O)CCc1ccc(-c2ccccc2)n1CC1CCCO1 (stereo unspecified)	CYP2C19 inh 64
Cc1ccc(S(=O)(=O)Cc2c(C)noc2C)cc1	CYP2C19 inh 100
O=C(COc1ccc(-c2nnco2)cc1)NC1CCCc2ccccc21 (stereo unspecified)	CYP2C19 inh 98, CYP2C9 inh 86
CCC(CCC(=O)Nc1ccn(-c2ccccc2)n1)C(=O)O (stereo unspecified)	none
COc1ccc(Nc2ccccc2)c(C)c1	none
CSc1ccc(Cl)c(C(=O)OCC(=O)NCC(C)C)c1	CYP2C19 inh 66.2
COc1ccc(C(=O)C(c2ccccc2)N2CCOCC2)cc1 (stereo unspecified)	none
CC(C)C[C@H](NC(=O)OC(C)(C)C)c1nnc(SCc2cccc(F)c2)o1	Cav32 inh -3.42
Cc1cccc2cc(CN(CC3CCCO3)S(=O)(=O)c3ccccc3)c3nnnn3c12 (stereo unspecified)	none (no result: Cav32 inh)
COc1cccc(N2CC(O)Cn3c2nc2c3c(=O)n(CCCc3ccccc3)c(=O)n2C)c1 (stereo unspecified)	none
Cc1cc(NC(=O)CSc2nc3c([nH]c4ccccc43)c(=O)n2-c2cccc(C(F)(F)F)c2)no1	none (no result: CYP2C19 inh, CYP2C19 activ, CYP2C9 act, CYP2C9 inh)
CCCc1nc(SCC(=O)N2CCc3ccccc32)c2c(=O)n(C)c(=O)n(C)c2n1	CYP2C9 inh 50 (no result: Cav32 inh)
Cc1cccn2cc(-c3ccc(S(=O)(=O)N4CCOCC4)cc3)nc12	none
COc1cc(C(=O)NCc2cccc3ccccc23)ccc1OCc1ccccc1	CYP2C9 inh 69 (no result: Cav32 inh)
CCOC(=O)C1CCCCN1Cc1ccc(F)c(Br)c1 (stereo unspecified)	CYP2C19 inh 82
Cc1ccc(-c2nnn(CC(=O)NCCc3ccc4c(c3)OCO4)n2)o1	CYP2C19 inh 60, CYP2C9 inh 89
COc1ccc(OCC(=O)OCC(=O)NCc2ccco2)cc1	none (no result: Cav32 inh)
COC(=O)CC(=O)CSc1nc2c(cc1C#N)CCCCC2	CYP2C19 inh 62.1, CYP2C9 inh 76.2
O=C(Nc1ccccc1)C(O)C(O)C(=O)Nc1ccccc1 (stereo unspecified)	none (no result: CYP2C19 inh, CYP2C19 activ, CYP2C9 act, CYP2C9 inh)
COc1ccc(S(=O)(=O)NC(C)C(=O)O)cc1 (stereo unspecified)	none
O=C1C=C(NCC2CCCO2)CC(c2ccccc2)C1 (stereo unspecified)	CYP2C19 inh 73.0
COc1ccc(NC(=O)Cc2ccc(Cl)cc2)cc1NC(=O)c1ccco1	CYP2C19 inh 74, CYP2C9 inh 65
CCOC(=O)c1c(C)[nH]c(=S)c(C#N)c1-c1ccc(OC)cc1	CYP2C9 inh 78
CCOC(=O)NC(O)C(=O)c1cccs1 (stereo unspecified)	none
O=S(=O)(NC1CC1)c1ccc(S(=O)(=O)N2CCc3ccccc32)cc1	CYP2C19 inh 72, CYP2C9 inh 82
Cc1ccc(NC(=O)N(CCCN2CCOCC2)Cc2cc3cc4c(cc3[nH]c2=O)OCO4)cc1	none (no result: Cav32 inh)
Cc1ccc(S(=O)(=O)N2CCCN(S(=O)(=O)c3ccc(C)cc3)CC2)cc1	none
COC(=O)c1ccc(S(=O)(=O)NCCSc2nnc3c4ccccc4n(C)c3n2)cc1	CYP2C19 inh 67.6, CYP2C9 inh 94.6
CCOC(=O)C1=C(C)NC(SC(C)=O)=NC1c1ccc(OC(C)=O)c(OC)c1 (stereo unspecified)	CYP2C19 inh 90, CYP2C9 inh 62
CCOC(=O)c1sc2nc(N3CCOCC3)c3c(c2c1N)CCCC3	none
Cn1c(N)c(C(=O)NCc2ccccc2)sc1=S	CYP2C19 inh 53
CCOC(=O)C1CCN(C(=O)c2cn(-c3ccccc3)nc2-c2cccnc2)CC1	none (no result: Cav32 inh)
CC1(C)CN(c2ccccc2)N(Cc2ccc(F)cc2)C1=O	CYP2C19 inh 60.0
CC(=O)Nc1ccc(S(=O)(=O)NC2=C(N3CCN(Cc4ccccc4)CC3)C(=O)c3ccccc3C2=O)cc1	CYP2C19 inh 76, CYP2C9 inh 80 (no result: Cav32 inh)
COc1ccc(NC2CS(=O)(=O)CC2NCc2ccco2)cc1 (stereo unspecified)	CYP2C19 inh 89
CC1=C(C(=O)N2CCOCC2)C(c2ccsc2)C2=C(CCCC2=O)N1 (stereo unspecified)	none
COC(=O)COc1ccc(S(=O)(=O)NCC2CCCO2)cc1Cl (stereo unspecified)	none
CN=Cc1cc(-c2ccccc2)sc1O	none (no result: Cav32 inh)
Cc1cc(N2CCC(C(=O)N3CCN(c4cccc(C)c4C)CC3)CC2)n2ncnc2n1	none
CC(C)COC(=O)Cn1cnc2ccc(Br)cc2c1=O	CYP2C19 inh 91, CYP2C9 inh 56
N#Cc1c(-c2ccccc2)ccn(Cc2ccccc2Cl)c1=O	CYP2C19 inh 54 (no result: Cav32 inh)
CCC(=O)c1ccc(OCCn2cncn2)cc1	CYP2C19 inh 52, CYP2C9 inh 67
Cc1cc(C)nc(N(C#N)CN2C(=O)c3ccccc3C2=O)n1	CYP2C9 act 2.8
